# Many of the other results were omitted from the sample, so hits are more common in it than they were.
# Giardia FBPA inh: blocks Giardia fructose-bisphosphate aldolase activity; A8B2U2; purified Giardia FBPA; Potency, µM (doses to about 59.6 µM), without a hit: at the top dose activity, negative = inhibition, actives largely listed as inhibitors; hit rate 0.71% among 290,000; AID 2451; note: potency is the fitted concentration of half-maximal effect; % is set by controls: 0 for no effect and ±100 for the full control effect; nearly all actives have a fitted effect of over 55% in size
#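 40 nM FBPA preincubated 10 min at RT with compound (up to 57.5 uM final), then substrate plus GAPDH/TPI/NAD/arsenate coupling and diaphorase/resazurin added. Fluorescence read after 20 min at RT, 525/598 nm.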
# LmPK inh: inhibitors of Leishmania mexicana pyruvate kinase. hit rate 0.37% among 290,000. purified LmPK, Kinase-Glo ATP luminescence, 1 h. AID 1721. Potency, µM (highest dose often 57.5 µM), for inactives: at the highest dose activity change, negative = inhibition, hits mostly inhibitors. Q27686; note: potency is the fitted concentration of half-maximal effect; % is set by controls: 0 for no effect and ±100 for the full control effect
# Target sequence (Q27686 whole entry, looked up): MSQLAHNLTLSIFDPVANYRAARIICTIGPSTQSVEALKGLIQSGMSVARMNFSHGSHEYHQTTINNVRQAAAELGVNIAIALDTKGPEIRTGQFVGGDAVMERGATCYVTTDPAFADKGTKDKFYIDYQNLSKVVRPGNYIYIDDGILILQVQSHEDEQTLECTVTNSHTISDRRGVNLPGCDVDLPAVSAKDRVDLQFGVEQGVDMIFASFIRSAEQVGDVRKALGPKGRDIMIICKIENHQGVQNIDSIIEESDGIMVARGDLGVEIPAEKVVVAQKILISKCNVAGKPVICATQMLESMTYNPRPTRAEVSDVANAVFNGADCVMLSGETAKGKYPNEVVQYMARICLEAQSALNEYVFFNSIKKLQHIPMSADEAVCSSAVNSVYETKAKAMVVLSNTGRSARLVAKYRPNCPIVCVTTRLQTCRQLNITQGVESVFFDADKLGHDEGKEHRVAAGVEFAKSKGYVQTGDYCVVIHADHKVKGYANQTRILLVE
#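 Purified LmPK (0.1 nM) with 0.5 mM PEP and 0.1 mM ADP in imidazole buffer pH 7.2 with MgCl2/KCl, 1 h at room temperature. ATP formed was read by luciferase luminescence and normalized to no-enzyme and uninhibited controls.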
# CHX counter: counter-screen hit for Shiga toxin inhibitors, cycloheximide; cell reporter, cycloheximide protein synthesis inhibition counterscreen; hit rate 12% among 300,000; max response, %; in the data active = max response mostly above about 13%, no sharp cut-off; inactive = mostly below about 14%; note: read at 38.3 µM for the half of the compounds with a filed dose; 0% is about no effect
# Shiga toxin inh: inhibitors of Shiga toxin in Vero cells | Vero cells, Shiga toxin protein synthesis inhibition reporter | inhibition, % at 38.7 µM | hit rate 9.2% among 290,000 | AID 2315; in the data active = inhibition mostly above about 28%, no sharp cut-off; inactive = mostly below about 43%; note: 0% is about no effect
# Sm TGR inh: inhibitors of Schistosoma mansoni thioredoxin glutathione reductase. purified TGR, DTNB reduction, TNB absorbance 405 nm. Q962Y6. hit rate 3% among 360,000. Potency, µM (doses to about 114 µM), without a hit: at the top dose activity change, negative = inhibition, usual class: inhibitors; note: potency is the fitted concentration of half-maximal effect; % is set by controls: 0 for no effect and ±100 for the full control effect; nearly all actives have a fitted effect of over 60% in size
#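 TGR 20 nM + NADPH 100 uM (dispensed conc.), cpd preinc 15 min RT; start with NADPH (500 uM addition) then DTNB (15 mM addition). Kinetic TNB absorbance, 405 nm filter. Four-parameter Hill fit across titration.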
# Tb PYK inh: blocks Trypanosoma brucei pyruvate kinase; Q57TT1; TbPYK enzyme, Kinase-Glo Plus ATP luminescence, 45 min; Potency, µM (series often up to 76.8 µM), without a hit: at the top dose activity, negative = inhibition, actives largely listed as inhibitors; hit rate 0.12% among 410,000; AID 624173; note: potency is the fitted concentration of half-maximal effect; % is set by controls: 0 for no effect and ±100 for the full control effect; nearly all actives have a fitted effect of over 50% in size
#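 Readout: single end-point luminescence (Kinase-Glo Plus, 10 min). Reaction conditions were TbPYK/substrate plus 130 uM ADP, 45 min at RT, pH 7.2 TEA buffer. No-enzyme wells served as controls, and data were normalized before concentration-response fitting.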
# * = called active by the depositor; i = inactive; ? = inconclusive; / = no result given; + = active, no number; [ ] = another dose, or the depositor's remark. Unless noted, calls come from the whole dose curve; as a rule, active = well fitted curve in the direction sought with a large enough effect; inconclusive = small, poorly fitted or top-dose-only effect, or another doubt; inactive = no such curve, though single readings can be large; an effect the other way counts as inactive or inconclusive.
SMILES,Giardia FBPA inh,LmPK inh,CHX counter,Shiga toxin inh,Sm TGR inh,Tb PYK inh
CCOc1ccc(C(=O)N/N=C/c2ccc(SC)cc2)cc1,1.9%,2.4%,-1.9,0.0,5.4%,7.4%
COc1cc2ccccc2cc1C(=O)Nc1cc(C)ccn1,/,-9.2%,42.0*,104.3*,-22.0%,3.5%
CCc1ccccc1NC(=O)CCS(=O)(=O)c1cccc2nonc12,/,/,/,/,-30.3%,-4.3%
CC(=O)c1ccc(NC(=O)CSc2nc(=O)n(Cc3ccccn3)c3c2CCC3)cc1,/,/,/,/,-0.9%,0.7%
Cn1c(-c2ccco2)n[nH]c1=S,?,3.4%,-1.7,-7.5,-6.4%,-24.2%
NC(=O)c1cc(S(=O)(=O)N2CC=C(c3ccccc3)CC2)cs1,/,-1.8%,-3.6,-6.3,-2.2%,-3.0%
COc1cc(/C=N/NS(=O)(=O)c2ccc(C)cc2)ccc1OCc1cccc(C(=O)O)c1,14.4%,-0.8%,53.6*,182.6*,/,-5.5%
Cc1ccccc1CN1C(=O)c2ccccc2Sc2ccc(C(=O)OCc3ccco3)cc21,/,/,/,/,31.2%,-1.9%
CCOc1ccc2nc(-c3cc(NC(C)=O)ccc3O)sc2c1,0.0%,10.6%,35.0*,50.5,5.7%,-0.1%
Cc1cc(C)cc(-n2c(SCC(=O)N3CCCCCC3)nc3c([nH]c4ccccc43)c2=O)c1,/,/,/,/,9.1%,-4.2%
COc1ccc(Cc2nc(-c3ccccn3)no2)cc1,0.4%,-6.0%,41.1*,28.6,7.3%,-2.1%
CC(C)CCNC(=O)C(C)N(Cc1ccc(F)cc1)C(=O)c1ccc(CN2CCCCC2)o1 (centres undefined),2.6%,-0.1%,1.8,-3.1,2.4%,2.9%
CCOC(=O)c1sc2nc(NC(=O)C(C)(C)C)sc2c1C,-9.5%,1.3%,35.7*,105.0*,12.0%,1.4%
COc1ccc(OC)c(NC(=O)c2ccc3c(c2)OCO3)c1,-14.5%,-0.9%,23.9*,/,1.2%,-0.3%
O=C(NCc1ccc(Cl)cc1)c1cnc2sc(N3CCCC3)nn2c1=O,/,/,/,/,-0.6%,0.0%
O=C(O)CC/C(=C\c1ccc(N2CCOCC2)c([N+](=O)[O-])c1)c1nc2ccccc2s1,-0.8%,-2.8%,10.9*,20.8,-1.9%,5.9%
CC1CCCCC12NC(=O)N(Cc1cc(=O)n3ccsc3n1)C2=O (centres undefined),-1.1%,-6.4%,30.5*,2.4,-15.3%,3.3%
Cc1ccc(N/N=C/c2ccc3c(c2)OCCO3)cc1Cl,-15.0%,1.2%,55.4*,27.7*,-23.1%,-10.5%
COc1ccc(Nc2ncc3c(n2)CCN(Cc2ccccc2C)C3)c(OC)c1,/,/,/,/,7.2%,-3.3%
NC(=O)c1csc(-c2ccc(CO)o2)n1,/,/,/,/,/,-2.8%
CCN1C(=O)CC(C(=O)Nc2ccc(OC)cc2)SC1=Nc1ccc(C)c(C)c1 (centres undefined),/,/,/,/,-1.6%,-1.3%
CCOC(=O)C1(Cc2ccc(OC)cc2)CCN(C(=O)c2cccc3nccnc23)CC1,-4.4%,5.8%,9.8,10.0,3.8%,10.0%
CSc1ncccc1C(=O)NCc1ccc(C)cc1,-2.3%,11.5%,7.9,-14.4,5.4%,2.0%
O=C(c1cnn2c(C(F)(F)F)cc(-c3ccco3)nc12)N1CCc2ccccc2C1,-5.0%,1.2%,-3.9,-3.2,12.6µM*,-1.1%
COc1ccc(C(=O)Nc2cc(C)c(NC(=O)c3ccccn3)cn2)cc1,-19.5%,-11.6%,40.2*,47.6*,-0.3%,-6.1%
SMILES,Giardia FBPA inh,LmPK inh,CHX counter,Shiga toxin inh,Sm TGR inh,Tb PYK inh
Fc1ccc(-c2csc(N3CCC(c4ccccc4)C3)n2)cc1 (centres undefined),-1.1%,-3.2%,76.4*,93.7*,-2.8%,?
CCCc1nc(N)sc1C(=O)OCC,2.0%,-3.4%,-2.9,-20.0,6.3%,-11.9%
CCc1ccc(NC(=O)CSc2c(C)cnc3c2c(=O)n(C)c(=O)n3C)cc1,/,/,/,/,5.7%,0.7%
O=C(/C(C=Nc1ccc(Br)cc1)=C(/O)c1ccco1)C(F)(F)F,-1.4%,5.1%,41.7*,+,-17.5%,-1.3%
COc1ccc(-c2cc(CNc3nc4cc(-c5ccccc5C)sc4c(=O)n3C)on2)cc1,/,/,/,/,/,-5.3%
Cc1ccc(C)c(OCCn2c(-c3ccc(Cl)cc3)nc3ccccc3c2=O)c1C,/,/,/,/,3.8%,-0.9%
Nc1ccccc1S(=O)(=O)Nc1cccc2cccnc12,14.1µM*,/,10.6,-7.5,/,/
CN(c1ccc(O)cc1)c1nc(-c2cccs2)cs1,-2.4%,6.6%,-4.2,-6.0,10.0%,-22.9%
Cc1cc(N2CCN(c3ccccc3)CC2)nc2ccccc12,3.1%,1.3%,9.5,50.9,-10.0%,2.4%
Cn1c(N)c(C(=O)COC(=O)c2cc(-c3ccco3)nc3ccccc23)c(=O)n(C)c1=O,-12.4%,0.3%,20.6*,30.8,8.91µM*,-0.1%
O=C(NCCOc1ccc(Cl)cc1)c1ccc2ccccc2n1,-6.2%,3.5%,9.3*,33.1,15.0%,-2.6%
CCCCc1nc2cc(C(=O)NCc3nccn3CC)ccc2o1,-28.4%,-1.7%,50.4*,36.7*,1.6%,7.3%
Cc1ccc(S(=O)(=O)CC(=O)N2CCN(c3nc4c(F)cccc4s3)CC2)cc1,/,/,/,/,5.0%,-2.3%
COCc1nn2c(N)c(-c3ccccc3)cnc2c1-c1ccccc1,1.5%,0.2%,37.7*,32.9*,3.1%,-0.6%
COCC1CCCCN1C(=O)c1cccc(OC2CCN(S(C)(=O)=O)CC2)c1 (centres undefined),/,0.4%,15.6*,16.1,-1.8%,6.1%
CCOC(=O)C1OC1(c1ccccc1)c1ccccc1 (centres undefined),/,/,/,/,/,8.8%
COc1ccc(-c2nc3cccc(C)n3c2NCC2CCCO2)cc1O (centres undefined),?,-1.7%,8.1*,45.5*,69.5%,2.7%
O=C1CCCN1CC1CCN(Cc2nc(CC3CC3)no2)CC1,1.7%,-1.0%,11.0,47.5*,-2.7%,-4.2%
C[C@H]1Cc2c(-c3ccccc3)nc3c(c2CO1)CN(C(=O)c1cc(I)ccc1F)CC3,0.3%[12.9 µM],-3.0%[11.5 µM],/,/,/,/
CC(C)NC(=O)[C@H]1C[C@@H]1[C@H](NC(=O)OCc1ccccc1)c1ccccc1,2.3%,/,/,/,/,/
Cc1cccc(NC(=O)CN2C(=O)N/C(=C\c3ccc(-c4cccc(C(=O)O)c4)o3)C2=O)c1,-5.9%,13.0%,54.4*,174.4*,56.2µM*,-26.7%
Cc1ccc(C(c2nnnn2Cc2cccs2)N2CCN(C(=O)c3ccco3)CC2)cc1 (centres undefined),-12.9%,2.4%,0.8,-0.3,?,-5.8%
N#Cc1c(NC(=O)CCCC(=O)O)sc2c1CCCCC2,-1.9%,-1.5%,34.4*,111.8*,-7.3%,-11.0%
COc1ccc(-c2noc(N3CCC(C(=O)NCCCN4CCCC(C)C4)CC3)n2)cc1 (centres undefined),1.5%,0.2%,+,18.4,1.5%,-1.5%
Cc1ccc(C(=O)NCc2ccccc2)c(F)c1F,2.2%,0.5%,13.7,64.7*,/,1.6%

# Assay outcomes: PubChem BioAssay, National Center for Advancing Translational Sciences (NCATS)
